# Assay outcomes (PubChem BioAssay)
# NR5A2 inv ag = NR5A2 inverse agonism in reporter assay; HEK293T StAR-luciferase reporter, LRH-1 transfected, 24 h; 360,000 tested, 0.13% active; O00482; inhibition, % at 3.6 µM;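 active means inhibition above the mean inhibition of all tested compounds plus 3 SD, cut at about 73% in these data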
# SRC1 inh = inhibitors of human steroid receptor coactivator 1 (SRC1); AID 588354; HEK293 GAL4-SRC1 luciferase reporter, luminescence; Q15788; 360,000 tested, 0.12% active; inhibition, % at 3.6 µM;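 active means inhibition above the campaign mean plus 3 SD, with each screening campaign given its own cutoff, cut at about 60% in these data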
# Target sequence (Q15788 whole entry, looked up, the tested form may be a part): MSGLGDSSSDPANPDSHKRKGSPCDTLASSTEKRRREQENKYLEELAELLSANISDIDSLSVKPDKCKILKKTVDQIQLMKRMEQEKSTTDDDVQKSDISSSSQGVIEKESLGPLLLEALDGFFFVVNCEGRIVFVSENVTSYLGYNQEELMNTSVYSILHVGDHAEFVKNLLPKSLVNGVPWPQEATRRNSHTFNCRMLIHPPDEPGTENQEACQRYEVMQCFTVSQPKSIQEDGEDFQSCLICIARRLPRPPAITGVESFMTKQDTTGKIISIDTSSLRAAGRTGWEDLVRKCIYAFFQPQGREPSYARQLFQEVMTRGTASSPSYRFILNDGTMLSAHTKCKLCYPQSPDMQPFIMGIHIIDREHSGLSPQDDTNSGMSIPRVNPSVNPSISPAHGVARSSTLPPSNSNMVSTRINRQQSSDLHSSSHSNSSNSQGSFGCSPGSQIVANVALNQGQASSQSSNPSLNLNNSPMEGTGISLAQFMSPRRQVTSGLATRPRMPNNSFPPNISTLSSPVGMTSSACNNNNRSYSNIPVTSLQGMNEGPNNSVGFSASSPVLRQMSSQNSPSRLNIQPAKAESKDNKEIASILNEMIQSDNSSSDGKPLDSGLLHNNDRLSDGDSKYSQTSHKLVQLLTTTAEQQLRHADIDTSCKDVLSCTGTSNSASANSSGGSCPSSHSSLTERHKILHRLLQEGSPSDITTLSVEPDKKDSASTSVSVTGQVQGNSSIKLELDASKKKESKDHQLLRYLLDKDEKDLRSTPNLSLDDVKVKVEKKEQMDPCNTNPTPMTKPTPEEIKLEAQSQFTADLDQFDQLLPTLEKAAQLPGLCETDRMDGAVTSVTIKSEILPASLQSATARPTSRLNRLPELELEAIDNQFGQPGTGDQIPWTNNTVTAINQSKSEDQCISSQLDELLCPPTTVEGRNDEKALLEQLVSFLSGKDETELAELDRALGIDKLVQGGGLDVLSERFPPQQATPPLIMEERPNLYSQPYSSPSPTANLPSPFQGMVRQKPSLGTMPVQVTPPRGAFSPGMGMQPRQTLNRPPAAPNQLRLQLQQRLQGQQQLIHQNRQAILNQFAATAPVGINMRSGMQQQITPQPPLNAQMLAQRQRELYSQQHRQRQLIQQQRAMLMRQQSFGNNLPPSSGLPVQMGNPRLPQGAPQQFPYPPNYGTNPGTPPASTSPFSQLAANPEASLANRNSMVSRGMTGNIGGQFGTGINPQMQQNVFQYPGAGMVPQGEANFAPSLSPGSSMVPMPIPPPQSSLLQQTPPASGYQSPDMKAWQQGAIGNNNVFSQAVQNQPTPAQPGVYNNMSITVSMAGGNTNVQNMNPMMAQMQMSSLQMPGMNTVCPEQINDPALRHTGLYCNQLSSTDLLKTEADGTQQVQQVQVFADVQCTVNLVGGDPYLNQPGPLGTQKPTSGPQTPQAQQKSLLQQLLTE
# Efflux pump inh = inhibitors of Candida antifungal efflux pumps expressed in yeast; S. cerevisiae Candida pump triplex, Nile Red efflux; 330,000 tested, 0.44% active; AID 485275; inhibition, % at 10 µM;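 active means plate passing quality check with inhibition over a set limit, or well fluorescence over plate mean plus 4 SD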;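 further: Nile Red retained in pooled yeast measured as flow cytometry median fluorescence; higher means more Nile Red kept so more efflux inhibition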
# NR2F2 inh = NR2F2 (human) inhibition, primary screen; inhibition, % at 8.6 µM; 370,000 tested, 0.7% active; HEK293T NGFI-A luciferase reporter, luminescence; P24468;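 active means inhibition above a per-plate cutoff, mean inhibition of test wells between control levels plus 3 SD, cut at about 38% in these data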;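 further: cells cotransfected with COUP-TFII expression vector driving the NGFI-A reporter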
# SRC2 inh = inhibits human steroid receptor coactivator 2. inhibition, % at 9 µM. 370,000 tested, 0.17% active. Q15596. AID 651957. HEK293 GAL4-SRC2 luciferase reporter, luminescence;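 active means inhibition above the mean inhibition of all tested compounds plus 3 SD, set per campaign, cut at about 52% in these data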
# SRC3 inh = human NCOA3 inhibition; HEK293 GAL4-SRC3 luciferase reporter, luminescence; inhibition, % at 3.6 µM; 360,000 tested, 0.17% active;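 active means inhibition above a per-campaign cutoff, the mean of all compounds plus 3 SD, cut at about 60% in these data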;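 further: higher means less SRC3-driven luciferase light from the GAL4 reporter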
# Hits are given with their value; 0 = inactive; - = no result given. This is a sample that favours compounds with a hit; in the whole collection about 1.2% have one here.
SMILES,NR5A2 inv ag,SRC1 inh,Efflux pump inh,NR2F2 inh,SRC2 inh,SRC3 inh
CN(CCOc1ccc(Br)cc1)CC(O)c1ccccc1 (centres undefined),0,0,5.3,0,0,0
CCOC(=O)N1CCN(C(=O)C2CCCN(Cc3nc(-c4ccc(Cl)cc4)oc3C)C2)CC1 (centres undefined),0,0,0,73,0,0
O=C(N/N=C/c1cc(Cl)ccc1O)C(=O)Nc1ccccc1OC(F)(F)C(F)F,0,0,0,0,0,68
CC[n+]1c(/C=C/N(C)c2ccccc2)n(-c2ccccc2)c2ccc(-c3nc4ccccc4s3)cc21,90,82,0,-,-,83
Cc1ccc2cccc(NS(=O)(=O)c3ccccc3)c2n1,-,-,0,0,75,-
c1ccc(-c2cccc(-c3ccccn3)n2)nc1,98,81,0,-,-,84
O=C(Nc1nc(-c2ccccc2)cs1)c1ccc(N2CCOCC2)c([N+](=O)[O-])c1,0,64,0,-,-,76
CCCN(CC(=O)Nc1ccccc1C)C(=O)CCl,0,0,0,0,56,0
CC1CCCCC12NC(=O)N(CC(=O)N1CCN(S(=O)(=O)c3cccs3)CC1)C2=O (centres undefined),0,0,-,0,0,0
CC(CCC(=O)O)(c1ccc(O)cc1)c1ccc(O)cc1,0,0,0,0,0,0
O=C(/C=C/c1ccc(O)cc1)c1ccc(NC2=C(N3CCCCC3)C(=O)c3ccccc3C2=O)cc1,76,0,0,0,0,0
CC(Sc1nnnn1C1CC1)C(=O)Nc1cccc(S(=O)(=O)N2CCOCC2)c1 (centres undefined),0,0,-,0,0,0
COc1cccc(CNc2nc(NC(C)C)nc3ccsc23)c1OC,0,0,-,0,0,0
Cc1ccc(N/C(N)=N/c2nc(C)cc(C)n2)cc1,0,0,0,0,0,0
Cc1cc(NC(=O)c2cc3cc([N+](=O)[O-])ccc3s2)no1,0,0,-,0,0,0
CC(C)Oc1ccc(-c2nn(-c3ccccc3)cc2/C=c2\sc3ncnn3c2=O)cc1,-,-,0.9,-,-,-
CCOC(=O)C1=C(Cc2ccc(F)cc2)C(=O)c2ccccc2C1=O,0,0,0,0,0,0
Cc1oc2ccc(NS(=O)(=O)c3ccc(F)cc3)cc2c1C(=O)O,0,0,0,0,0,0
Cc1cc(C)c(S(=O)(=O)/N=C2/C=C(Sc3ncn[nH]3)C(=O)c3ccccc32)cc1C,0,0,0,62,62,71
CC(=NNC(=S)Nc1ccc(C)cc1)c1ccccn1,0,70,-,0,0,68
CC(C)CCNC(=O)c1ccc(-n2cnc3cccnc32)cc1,0,0,0,0,0,0
Cc1ccc(-c2ccc(/C=C(\C#N)C(=O)Nc3cc(C)nn3-c3ccccc3)o2)cc1,-,-,1.5,-,-,-
Cc1ccc(-c2nc(NC(=O)c3nn(C)cc3[N+](=O)[O-])sc2C)cc1,0,0,0,0,52,0
COC(=O)Cn1cnc2sc3c(c2c1=O)CCCC3,0,0,0,0,0,0
Cc1ccccc1NC(=O)COC(=O)CC1CCCC1,0,0,-,0,0,0
SMILES,NR5A2 inv ag,SRC1 inh,Efflux pump inh,NR2F2 inh,SRC2 inh,SRC3 inh
CCOC(=O)C1=C(C)N=c2s/c(=C/c3cccc([N+](=O)[O-])c3O)c(=O)n2C1c1ccc(OC)cc1OC (centres undefined),0,0,0.7,0,0,0
CCN1C(=O)[C@H]2[C@@H](c3ccc(-c4cccc(Cl)c4)c(OC)c3)N3CCCC[C@@]3(C(=O)OC)[C@H]2C1=O,0,0,0,0,0,0
COc1ccccc1NC1=C(N2CCCCC2)C(=O)c2ccccc2C1=O,97,74,0,-,-,80
Cc1ccc(/C=C/C(=O)O)cc1S(=O)(=O)Nc1ccc(C(=O)O)cc1,0,0,0,0,0,0
Cc1ccc(C(=O)NNC(=S)NC(=O)c2ccc(Cl)cc2)cc1,0,0,0,0,0,0
COC(=O)c1cc2sccc2n1Cc1nc(-c2ccc(OC)cc2)oc1C,0,0,0,39,0,0
N#Cc1ccccc1NC1=CC(=O)CCC1,0,0,0,0,0,0
O=C(NCC(c1ccco1)N1CCN(c2ccc(F)cc2)CC1)C(=O)NC1CCCCC1 (centres undefined),0,0,0,0,0,0
COc1ccccc1NC(=O)CN1CC(=O)Nc2ccccc21,0,0,0,0,0,0
CC(C)(C)c1ccc(C(=O)Nc2sc3c(c2C(=O)O)CCC3)cc1,84,67,0,0,68,77
CC(=NNC(=S)Nc1cccc(C)c1)c1ccccn1,86,73,-,0,0,72
CN(C)CCNc1ccc(CO)c2sc3ccc(O)cc3c(=O)c12,0,79,-,0,0,0
Cc1ccc(S(=O)(=O)NCC(=O)NCc2ccncc2)cc1,0,0,0,0,0,0
c1csc(CNc2ccc3c(c2)OCCO3)c1,0,0,0,64,0,0
O=S(=O)(c1ccc(Br)cc1)N1CCCN(Cc2ccccc2F)CC1,0,0,6.8,0,0,0
CCCC[C@H]1C2CC(OC(=O)NCCCc3ccccc3)C(C2)[C@H]2CCCCN21 (some centres undefined),-,-,-,0,0,-
CCOC(=O)c1ccc2c(c1)n(CC)c(/C=C/N(C)c1ccccc1)[n+]2CC,0,0,0,0,0,0
COc1ccc(-c2nn(-c3ccccc3)cc2/C=N/O)cc1,0,0,0,0,0,0
O=C1C(Nc2ccccc2)=C(N2CCCCC2)C(=O)c2ccccc21,93,0,0,0,0,68
CCOc1cc(/C=N/NC(=O)COc2ccc(C)cc2)ccc1OC(=O)c1cccs1,0,0,0,0,0,0
O=C(CN1CCCc2ccccc21)N/N=C/c1ccccc1,0,0,0,0,0,0
CN(Cc1ccccc1)C1=CC(=[N+]2CCCCC2)CC(C)(C)C1,84,61,0,75,0,72
COc1cccc(-c2csc(N3CCN(C(=O)Nc4ccc(Cl)cc4)CC3)n2)c1,0,0,0,0,0,0
COc1ccccc1NC(=S)NN=C(C)c1ccccn1,82,65,-,0,0,0
Nc1nonc1-n1nnc(C(=O)N/N=C/c2ccc(OCc3ccccc3)cc2)c1COc1ccc(F)cc1,0,0,0,0,0,0
OC1(c2ccc(OC(F)F)cc2)CSC(=Nc2cccnc2)N1C1CC1 (centres undefined),0,0,0,57,0,0
O=C(Nc1cccc2c1CCCC2)c1cc([N+](=O)[O-])ccc1Cl,0,0,0,0,58,0
O=c1cc(-c2ccc(O)cc2)oc2c1ccc1ccccc12,0,0,0,0,0,0
Cc1cc(C)c(C(=O)NNC(=O)c2cccnc2)c(C)c1,0,0,0,0,0,0
